Test results as given in PubChem BioAssay (Tox21).
Records with an inconclusive call do not appear. Where a call stands in place of a potency, no number is given. Calls of active or inactive are those of the source. The call rests on the fitted dose curve.

Test: qHTS assay to identify small molecule antagonists of the estrogen receptor alpha (ER-alpha) signaling pathway - cell viability counter screen (AID 743074);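 further: HEK293 cells carrying ER-alpha-UAS-bla reporter stimulated with 17beta-estradiol; nearly all actives have a fitted effect of over 45% in size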
Settings: ERalpha-bla HEK293 viability, CellTiter-Glo luminescence, 18 h; series mostly up to 69.4 µM

Compound | Potency
O=C1OC(CN2CCOCC2)CN1/N=C/c1ccc([N+](=O)[O-])o1 (configuration not stated) | inactive
CC(COCCO)OCCO (configuration not stated) | inactive
Cc1cccc(C)c1NC(=O)CN(CC(=O)O)CC(=O)O | inactive
CN(Cc1ccc(C(C)(C)C)cc1)Cc1cccc2ccccc12 | inactive
CCCCC(CC)COC(=O)COc1ccc(Cl)cc1Cl (configuration not stated) | inactive
CNC(=O)CN(CCN(CCN(CC(=O)[O-])CC(=O)NC)CC(=O)[O-])CC(=O)[O-].O.[Gd+3] | inactive
c1ccc(CNCCNCc2ccccc2)cc1 | inactive
OCc1cc(C(O)CNCCCCCCOCCCCc2ccccc2)ccc1O (configuration not stated) | inactive
CCC(C)c1cc(C(C)(C)C)c(O)c(C(C)(C)C)c1 (configuration not stated) | inactive
C[C@@H]1C[C@H]2O[C@@]3(O[C@@H]2C(C)(C)O)[C@H](O)[C@@]2(C)[C@@H]4CC[C@H]5C(C)(C)[C@@H](O[C@@H]6OC[C@@H](O)[C@H](O)[C@H]6O)CC[C@@]56C[C@@]46CC[C@]2(C)[C@@H]13 | inactive
COc1ccc(S(=O)(=O)N2C(=O)[C@@](c3ccccc3OC)(N3C[C@H](O)C[C@H]3C(=O)N(C)C)c3cc(Cl)ccc32)c(OC)c1 | inactive
CC1=CC[C@H](C(C)C)C=C1 | inactive
CC(C)CC(=O)C1C(=O)c2ccccc2C1=O | inactive
N=c1ccn2c(n1)O[C@H]1[C@H](O)[C@@H](CO)O[C@H]12 | inactive
CCOC(=O)NCCOc1ccc(Oc2ccccc2)cc1 | inactive
Nc1ccccc1S(=O)(=O)c1ccccc1 | inactive
CC(C)=CCC/C(C)=C/CC/C(C)=C/CO | inactive
